Compound activity: PubChem BioAssay, National Center for Advancing Translational Sciences (NCATS)
Hits are enriched below; roughly 19% of the tested compounds scored in any of these assays.
HepG2 viability – kills HepG2 cells in TGF-b inhibitor counter-screen | HepG2 CAGA-GFP viability, ATP luminescence, 18 h | Potency, µM (titrated, usually from 46.1 µM), without a hit: at the highest dose activity change, negative = cytotoxicity, hits mostly cytotoxic | hit rate 0.76% among 410,000 | AID 588856; further: potency means the concentration at half of the fitted maximal effect
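CellTiter-Glo luminescence gave cytotoxicity after 18 hours at 37 degrees C. The cells were HepG2 CAGA-GFP in 1% FBS DMEM, stimulated with 500 pg/mL TGF-beta after compound addition. %Activity was normalised to no-cell wells (complete cell-killing) and DMSO (no toxicity), and curves were fitted and classified.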
TDP1 cell CPT – DT40-hTDP1 cell growth loss with CPT. chicken DT40 Tdp1-/-;hTDP1 cells + 20 nM CPT, ATP luminescence, 48 h. Potency, µM (top dose mostly 46.2 µM), without a hit: at the highest dose activity change, negative = growth inhibition, hits mostly inhibitors. hit rate 12% among 420,000. AID 686979; further: potency means the concentration at half of the fitted maximal effect; on the % scale 0 is the no-effect control and ±100 the full control effect; nearly all actives have a fitted effect of over 55% in size
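Cell growth measured by CellTiter-Glo luminescence after a minimum 48 h, 37 C compound exposure with 20 nM CPT in Tdp1-knockout DT40 cells stably expressing hTDP1, seeded 400/well; qHTS titration format.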
TDP1 inh – blocks human tyrosyl-DNA phosphodiesterase 1 | recombinant TDP1, AlphaScreen DNA substrate cleavage | hit rate 0.28% among 350,000 | Q9NUW8 | AID 485290 | Potency, µM (doses to about 130 µM), for inactives: top-dose activity change, negative = inhibition, hits mostly inhibitors; further: potency means the concentration at half of the fitted maximal effect; on the % scale 0 is the no-effect control and ±100 the full control effect; nearly all actives have a fitted effect of over 40% in size
Target sequence (Q9NUW8 whole entry, looked up): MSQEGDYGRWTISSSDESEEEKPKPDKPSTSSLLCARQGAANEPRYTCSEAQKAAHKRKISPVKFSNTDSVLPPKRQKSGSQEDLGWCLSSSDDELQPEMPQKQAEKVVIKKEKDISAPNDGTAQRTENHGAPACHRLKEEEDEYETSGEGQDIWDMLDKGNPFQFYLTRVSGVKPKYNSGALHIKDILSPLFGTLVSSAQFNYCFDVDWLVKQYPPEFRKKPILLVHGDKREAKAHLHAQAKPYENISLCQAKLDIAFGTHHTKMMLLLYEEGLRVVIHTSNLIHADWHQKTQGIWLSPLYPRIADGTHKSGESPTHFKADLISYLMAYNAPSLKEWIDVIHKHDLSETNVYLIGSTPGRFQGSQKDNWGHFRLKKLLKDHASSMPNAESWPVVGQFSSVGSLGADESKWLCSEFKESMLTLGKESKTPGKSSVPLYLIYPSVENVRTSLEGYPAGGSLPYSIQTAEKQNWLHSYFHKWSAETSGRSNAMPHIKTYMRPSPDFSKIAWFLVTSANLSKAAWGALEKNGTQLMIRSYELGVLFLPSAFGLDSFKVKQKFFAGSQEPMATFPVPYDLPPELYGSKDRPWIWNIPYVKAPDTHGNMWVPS
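Here, a 5' biotin and 3' phosphotyrosine-FITC DNA oligonucleotide reports Tdp1 activity: intact substrate bridges AlphaScreen beads, while cleavage leaves a 3' phosphate and drops signal. All incubations at room temperature.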
TGFb inhibitor – blocks TGF-b signaling | HepG2 CAGA-GFP TGF-b/SMAD3 reporter, GFP fluorescence, 18 h; TGF-beta stimulated, 500 pg/mL final | hit rate 1.2% among 410,000 | Potency, µM (series often up to 46.1 µM), inactives show at the top dose activity, negative = inhibition, most hits filed as inhibitors; further: potency means the concentration at half of the fitted maximal effect; on the % scale 0 is the no-effect control and ±100 the full control effect; nearly all actives have a fitted effect of over 65% in size
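HEPG2 CAGA-GFP reporter cells (1000/well, DMEM with 1% FBS) received compounds, then recombinant TGF-beta at 500 pg/mL final for 18 hours at 37 degrees C. Per-cell GFP summed per well was normalised to unstimulated and stimulated DMSO controls before curve fitting.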
IL1B secr inh – blocks inflammasome-driven IL-1 beta release | activity change, % at 57.5 µM | hit rate 4.7% among 360,000 | THP-1 LPS/ATP IL-1B secretion, AlphaLISA, 16 h; stronger effect = lower value | AID 743279; in the data active means activity change below about -50%; inconclusive means mostly about -30% to -49%; further: on the % scale 0 is the no-effect control and ±100 the full control effect
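Secreted IL-1B measured by AlphaLISA bead assay after 16 h compound exposure of THP-1 cells; compounds (final up to 57.5 uM) added 1 h before LPS (250 ng/mL) and ATP (1.25 mM) stimulation; lower signal means less secretion.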
TDP1 cell noCPT – qHTS for Inhibitors of human tyrosyl-DNA phosphodiesterase 1 (TDP1): qHTS in cells in absence of CPT; DT40 Tdp1-/- hTDP1 cells, no CPT, ATP luminescence, 48 h; Potency, µM (doses to about 46.2 µM), inactives show at the highest dose activity change, negative = growth inhibition, hits mostly inhibitors; hit rate 15% among 420,000; further: potency means the concentration at half of the fitted maximal effect; on the % scale 0 is the no-effect control and ±100 the full control effect; nearly all actives have a fitted effect of over 55% in size
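Compound effects on proliferation are scored in DT40 Tdp1-/-;hTDP1 cells in the absence of CPT. ATP levels (CellTiter-Glo luminescence) are recorded after a ≥48 hr, 37 °C incubation.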
Active calls of the source: *; ? = inconclusive; / = no result given; ! = not confirmed by another sample; [ ] = another dose, or the depositor's remark. Unless noted, the call rests on the fitted dose curve; in most records, active means well fitted curve in the direction sought with a large enough effect; inconclusive means small, poorly fitted or top-dose-only effect, or another doubt; inactive means no such curve, though single readings can be large; an effect the other way counts as inactive or inconclusive.

SMILES	HepG2 viability	TDP1 cell CPT	TDP1 inh	TGFb inhibitor	IL1B secr inh	TDP1 cell noCPT
CC(C)C(NC(=O)CCNC(=O)c1ccc(C(C)(C)C)cc1)c1nc2ccccc2[nH]1 (configuration not stated)	-2%	?	0%	2%	1	18µM*
O=C(CN1C(=O)CCc2cc(S(=O)(=O)N3CCOCC3)ccc21)NCc1ccccc1	0%	7%	-6%	?	/	0%
COc1cc2c(cc1OC)CN(CC(=O)Nc1ccccc1SC)CC2	-19%	?	6%	-1%	-29	23µM*
Cc1cccc(C)c1N1C(=O)c2ccccc2NC(=O)C1C(=O)NCCc1ccccc1 (configuration not stated)	/	-17%	/	/	16	-14%
O=C(c1ccc(Br)cc1)C(CN1CCOCC1)c1ccccc1 (configuration not stated)	-95%	1.3µM*	/	11µM*	-98*	2.1µM*
COc1ccccc1C(=O)COC(=O)Cc1c[nH]c2ccccc12	0%	-19%	5%	5%	17	?
COc1ccccc1Oc1ccc(N/C=C/C(=O)c2ccco2)cc1	3%	?	0%	25%	-52*	18µM*
COc1ccccc1CNC(=O)COC(=O)c1ccc(C)c(S(=O)(=O)N2CCCCC2)c1	0%	-3%	2%	-9%	46	9%
CCOc1ccc(CN(CC)C(=O)Cc2c[nH]c3ccccc23)cc1OC	-2%	?	7%	22%	0	15µM*
O=C1OC(OC(=O)c2cccnc2Nc2cccc(C(F)(F)F)c2)c2ccccc21 (configuration not stated)	/	-10%	-10%	/	/	4%
CCOc1c(Br)cc(C2CC(=O)Nc3cc(OC)c(OC)cc32)cc1OC (configuration not stated)	0%	?	7%	16%	-2	23µM*
Cc1ccc(-c2noc(CSc3nnc(Cc4ccccc4)n3-c3ccc(Cl)cc3)n2)cc1	-32%	-15%	8%	?	-24	-30%
O=C(c1cc(-c2ccccc2)nc2ccccc12)N1N=C(C(F)F)CC1(O)C(F)F (configuration not stated)	-33%	-29%	5%	-12%	5	-10%
CN(C)S(=O)(=O)N1CCN(CC(O)COc2ccc(-c3ccccc3)cc2)CC1 (configuration not stated)	-46%	21µM*	/	?	?	12µM*
COc1ccc(-c2cc(C(=O)N3CCCC(C(F)(F)F)C3)c3ccccc3n2)cc1 (configuration not stated)	-4%	?	-3%	5%	-5	?
CC(C)c1ccc(S(=O)(=O)N2CCC(N3CCN(Cc4ccccc4)C(=O)C3=O)CC2)cc1	7%	?	5%	14%	/	-21%
Clc1ccc(-c2noc(-c3cccnc3NCc3ccco3)n2)cc1	0%	2%	9%	-8%	/	4%
O=C(CCCSc1ccccc1)Nc1ccc(Cl)c(S(=O)(=O)N2CCOCC2)c1	-4%	16µM*	-4%	?	-3	18µM*
CCCCC(=O)Nc1ccc(C2C(=O)c3ccccc3C2=O)cc1	10%	-24%	/	-2%	-3	?
Oc1cccc(Nc2nc(NCC3CCCO3)c3ccccc3n2)c1 (configuration not stated)	-27%	16µM*	2%	?	/	15µM*
CN(C)Cc1ccccc1-c1nc(NCc2ccccc2)c2ccccc2n1	/	16µM*	10%	/	/	6.5µM*
CCOC(=O)c1c(C)oc2nc(C)nc(N3CCN(c4cccc(C)c4C)CC3)c12	-4%	21µM*	3%	-14%	/	18µM*
COC(=O)C(N)CS (configuration not stated)	/	7%	10%	/	/	25%
COc1cccc(C2C(=O)N(C3CCCCC3)CC(=O)N2CCc2ccc(OC)c(OC)c2)c1 (configuration not stated)	-19%	?	3%	0%	/	?
COCCCn1c(SCc2cccc(Cl)c2)nc2c(sc3ccccc32)c1=O	2%	-29%	-6%	5%	/	?
SMILES	HepG2 viability	TDP1 cell CPT	TDP1 inh	TGFb inhibitor	IL1B secr inh	TDP1 cell noCPT
CCOC(=O)COc1ccc(CC)cc1C(=O)c1ccn2nc(-c3ccc(Cl)cc3)cc2n1	-3%	21µM*	3%	?	/	21µM*
Nc1nn(-c2ccccc2)c(N)c1N=Nc1ccccc1F	5%	9.2µM*	8%	-25%	-54*	13µM*
COc1ccc(C2Nc3ccccc3C(=O)N2Cc2ccco2)cc1COc1ccccc1F (configuration not stated)	-46%	?	1%	-3%	-69*	?
CCCCNC(=O)C[C@@H]1C[C@@]2(C(=O)OCC)CCC=C2N(Cc2ccc3c(c2)OCO3)C1=O	/	?	/	/	2	?
CCOc1ccc(/C=C/c2nc(C#N)c(NCCc3ccccc3)o2)cc1	-6%	1.3µM*	2%	-9%	/	1.2µM*
O=S(=O)(Nc1ccc(Cl)cc1)c1cccc(S(=O)(=O)c2ccc(Cl)c(Cl)c2)c1	-78%	?	2%	14µM*	/	?
Cc1ccn(CCC(=O)NC2CCCc3c2cnn3-c2cccc(C)c2C)n1 (configuration not stated)	2%	?	2%	-28%	10	-1%
NS(=O)(=O)c1ccc(CCNC(=O)CSc2nnc3ccccn23)cc1	-5%	-3%	3%	?	9	7%
CCC/C(=C1/c2ccccc2C(=O)N1c1ccccc1)c1ccc(O[C@@H]2CCCCO2)cc1	-14%	?	0%	?	42	16µM*
Cc1ccc(C(=O)NCc2ccc3c(c2)CCN3C(=O)c2ccc(C)cc2)cc1	-23%	21µM*	1%	-22%	/	18µM*
CC(=O)N1c2ccc(S(=O)(=O)NCC3CCC(C(=O)Nc4cccc(C)c4)CC3)cc2CC1C (configuration not stated)	-14%	16µM*	3%	-13%	/	15µM*
C=CCn1c(CNc2ccccc2)nnc1SCC(=O)N/N=C/c1ccc(O)cc1O	-11%	18µM*	8%	-6%	86	?
CCCCCC(=O)Nc1cccc(C2=NOC3(C2)C[C@@H](C(N)=O)N(C(=O)Cc2ccc([N+](=O)[O-])cc2)C3)c1 (some centres not stated)	-11%	?	6%	?	-29	?
COc1ccc(-n2nc3c(c2NC(=O)CCl)CSC3)cc1	-44%	2.6µM*	3%	?	-107*	2.3µM*
CCN1CCN(S(=O)(=O)c2ccc(Cl)c(C(=O)N(CC(C)C)C3CCS(=O)(=O)C3)c2)CC1 (configuration not stated)	0%	-28%	/	4%	-9	-11%
Cc1cccc(Nc2ncc(NC(=O)c3cccc(F)c3)c(Nc3cccc(C)c3)n2)c1	-49%	7.3µM*	2%	?	/	5.8µM*
